# Assay results reported in PubChem BioAssay AID488841 (Sanford-Burnham Center for Chemical Genomics, 2010).
# Among all 1,400 compounds or so, about 380 (27%) were called active. Some of the results follow. Unmarked numbers belong to inactive results.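 The calls were made as follows: active = mean inhibition above 50% across duplicate retests at 10 µM; inactive = the rest.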
# Assay: yeast NALP1 reporter signal suppression – S. cerevisiae, luminescence, single concentration, NALP1 inhibitor project, confirmation (AID 488841);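 also: plate controls were DMSO in galactose medium for no effect and cells in plain SD medium for full effect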
# Conditions: S. cerevisiae NALP1/ASC/Caspase-1 reporter, beta-gal luminescence; at 10 µM; active compounds read high
row,Compound,inhibition
1,Fc1ccc(C(OCCN2CCCC2)c2ccc(Br)cc2)cc1 (centres undefined),49.5%
2,COc1cc(/C=C(/C)[N+](=O)[O-])ccc1OCc1ccccc1Cl,73.4% (active)
3,Nc1cc(Cl)c2nonc2c1[N+](=O)[O-],62.5% (active)
4,CC1CCCC(C)N1/N=C/c1c[nH]c2ccc(Br)cc12 (centres undefined),19.6%
5,O=C(c1cc2c(s1)-c1ccccc1OC2)N1CCC2(CC1)OCCO2,35.5%
6,CC(C)CCn1c(=O)c(C(=O)NCc2ccco2)c(O)c2ccccc21,35%
7,Nc1ccc(C2(c3ccc(N)cc3)CN3CCC2CC3)cc1,25.7%
8,O=C1/C(=C/c2cc3c(cc2Cl)OCO3)N2CCC1CC2,47.5%
9,Cc1ccc(-c2nc(N3CCOCC3)s[n+]2-c2ccccc2)cc1,40.2%
10,Nc1c2c(nc3sc4c(c13)CCCCC4)CCCC2,84.5% (active)
11,c1ccc2sc(NC3=NCCN3)nc2c1,99.8% (active)
12,CC(Cc1ccccc1Sc1ccccc1)N(C)C (centres undefined),34.8%
13,CN1C2CCC1/C(=C/c1ccccn1)C(=O)/C2=C\c1ccccn1,98% (active)
14,Clc1ccc2nc3c(c(-c4ccccc4)c2c1)CNCC3,46%
15,CCOCCN1CCN(c2nnc3n2-c2ccc(Cl)cc2C(c2ccccc2Cl)=NC3)CC1,32.9%
16,CCOc1cc(CNCCc2c[nH]c3ccccc23)cc(Cl)c1OCC,48%
17,CC(Cc1ccccc1)NC(=O)/C=C/c1ccc(Cl)cc1 (centres undefined),50% (active)
18,N#CCCn1cc(C(=O)NCc2ccccc2)c(-c2ccccc2)n1,37.1%
19,CNC(=O)Oc1ccc2ncccc2c1,35.5%
20,CN[C@H]1C[C@H]2O[C@@](C)([C@H]1OC)n1c3ccccc3c3c4c(c5c6ccccc6n2c5c31)C(=O)NC4,99.7% (active)

row,Compound,inhibition
1,O=C(c1ccccc1)C(CN1CCCC1)c1ccccc1 (centres undefined),27.6%
2,Nc1c2c(nc3sc4c(c13)CCCC4)CCCCC2,40.5%
3,Cc1ccc(Cn2cc(C=O)c(-c3ccc(C)cc3)n2)cc1,59.5% (active)
4,CC(C)NS(=O)(=O)c1ccc(OCC(=O)N2CCN(C)CC2)cc1,4.2%
5,C[C@H]1C[C@@H](C)C(=O)[C@@H]([C@H](O)CC2CC(=O)NC(=O)C2)C1,99.8% (active)
6,Cc1ccc(/C=C2\C(=O)NC(=O)N(CC3CCCO3)C2=O)s1 (centres undefined),36.6%
7,CCCCCn1c(=O)c(C(=O)Nc2nc3ccccc3[nH]2)c(O)c2ccccc21,23.1%
8,CN1CCN(c2ccc(N)c(N3CCN(C)CC3)c2)CC1,33.6%
9,COCCNCCOc1ccc(C(C)(C)c2ccccc2)cc1,50.5% (active)
10,Cc1cccc(N2C(=O)NC(=O)/C(=C/c3ccc([N+](=O)[O-])o3)C2=O)c1,31.1%
11,CC1(C)C[C@H]2C=C(C=O)[C@]3(C=O)C[C@]3(C)[C@H]2C1,32.4%
12,CN1/C(=C\C=C\C2=[N+](C)c3ccc4ccccc4c3C2(C)C)C(C)(C)c2ccccc21,100% (active)
13,CSc1ncc(Cl)c(C(=O)O)n1 (tested in a mixture with another compound),21.1%
14,Cc1cc2ccccn2c1C(C[N+](=O)[O-])c1c(F)cccc1Cl (centres undefined),71% (active)
15,CCCCN(Cc1ccccc1)C1CCN(CCc2ccccc2)CC1,55.1% (active)
16,Cc1ccc(C)c(NC(=S)NCCc2cnc[nH]2)c1,23.7%
17,O=C1/C(=C/c2cccc([N+](=O)[O-])c2)N2CCC1CC2,46.3%
18,Cc1ccc(S(=O)(=O)NC(CC(=O)N2CCC3(CC2)OCCO3)c2ccco2)cc1 (centres undefined),37.2%
19,COc1cc2c(cc1OC)CN(c1ccc([N+](=O)[O-])c(C(F)(F)F)c1)CC2,45.4%
